Compounds without any hit were thinned out: in the full panel of roughly 83,000, 20% have a hit.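 Cells were grown in 96-well plates and exposed to the test compound at a single concentration for 48 hours; results are reported as percent growth, with values below 10 considered active.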 A number with no mark means an inactive call. Activity calls are given as the source filed them.
Assays:
Assay in all cases: NCI-60 one-dose screen, 48 h (100 = growth as untreated, 0 = no growth, -100 = all killed)
NCI-H460 lung = details: 10 µM unless noted
HOP-92 NSCLC = details: 10 µM unless noted
MDA-MB-231 breast = details: 10 µM unless noted
RXF 393 renal = details: 10 µM unless noted
SNB-75 CNS = details: 10 µM unless noted
SNB-19 CNS = details: 10 µM unless noted
SK-MEL-5 melanoma = details: 10 µM unless noted
LOX IMVI melanoma = details: 10 µM unless noted
UO-31 renal = details: 10 µM unless noted
CAKI-1 renal = details: 10 µM unless noted
MOLT-4 leukemia = details: 10 µM
SR leukemia = details: 10 µM
OVCAR-4 ovarian = details: 10 µM unless noted
SK-OV-3 ovarian = details: 10 µM unless noted
T-47D breast = details: 10 µM unless noted
MDA-MB-435 melanoma = details: 10 µM unless noted
SW-620 colon = details: 10 µM unless noted
HCT-116 colon = details: 10 µM unless noted
HCC-2998 colon = details: 10 µM unless noted
KM12 colon = details: 10 µM unless noted

Compound | growth (NCI-H460 lung) | growth (HOP-92 NSCLC) | growth (MDA-MB-231 breast) | growth (RXF 393 renal) | growth (SNB-75 CNS) | growth (SNB-19 CNS) | growth (SK-MEL-5 melanoma) | growth (LOX IMVI melanoma) | growth (UO-31 renal) | growth (CAKI-1 renal) | growth (MOLT-4 leukemia) | growth (SR leukemia) | growth (OVCAR-4 ovarian) | growth (SK-OV-3 ovarian) | growth (T-47D breast) | growth (MDA-MB-435 melanoma) | growth (SW-620 colon) | growth (HCT-116 colon) | growth (HCC-2998 colon) | growth (KM12 colon)
Oc1c(Br)cc(Br)cc1Br.[Cu+2] | 103% | 90.5% | 111% | 109% | 98.7% | 118% | 102% | 89% | 81.2% | 104% | 92.1% | 90.8% | 87.4% | 94.3% | 119% | 105% | 99.2% | 98.4% | 95.8% | 98.1%
CCN1CC2(CN(CC)C1=S)C(=O)NC(=O)NC2=O | 100% | 53.9% | 110% | 116% |  | 107% | 106% | 103% | 99.4% | 85.4% | 107% | 114% | 93.3% | 97.4% | 90.4% | 103% | 97.4% | 97.3% | 99.7% | 94.1%
CCCCOC(=O)c1ccccc1C(=O)O.CCCCOC(=O)c1ccccc1C(=O)O.[Cu+2] | 109% |  | 124% | 116% | 104% | 131% | 98% | 89.4% | 96.5% | 113% | 96.8% | 92.7% | 101% | 93.4% | 104% | 105% | 98.8% | 102% | 104% | 105%
COC[CH2][Hg][C]#[C][Hg][CH2]COC | 94.4% | 111% |  | 59.4% | 83% | 108% |  | 17.5% | 92.8% | 94.8% | 79.8% | 8.96% (active) | 61.2% | 96.5% | 91.7% | 43% | 108% | 99.2% | 103% | 85.5%
Cn1cnnc1[S-].[Au+].c1ccc([PH+](c2ccccc2)c2ccccc2)cc1 | 58.5% | -58.1% (active) | 30.3% | -78.6% (active) | -62.3% (active) | 11.4% | -9.96% (active) | -48.6% (active) | 48.5% | 23.6% | -9.25% (active) | 4.41% (active) | 38.9% |  | -16.6% (active) | 11.1% | -49.3% (active) |  | 48.3% | 58.3%
CCOP(=O)(OCC)Oc1ccc(Sc2ccc(OP(=O)(OCC)OCC)cc2)cc1 | 113% | 79.7% | 119% | 106% | 95% | 100% | 100% | 107% | 75% | 93.1% | 93.8% | 94.2% | 116% | 103% | 97.9% | 96.8% | 113% | 100% | 102% | 99.9%
COc1ccc(CN2CCN(Cc3ccccc3)CC2)c(O)c1 | 97% | 87.9% | 104% | 105% |  | 104% | 87.9% | 92.1% | 68.7% | 92.4% | 83.7% | 73.5% | 99.8% | 95.7% | 84.7% | 103% | 98.5% | 83.4% | 89.4% | 100%
CNC(=O)Oc1ccccc1-c1ccccc1 | 112% | 101% | 114% | 120% | 88.3% | 97.7% | 107% | 104% | 81.8% | 95.5% | 96% | 99% | 110% | 101% | 105% | 99.3% | 103% |  | 101% | 102%
N#CC(C#N)=Cc1ccc2ccccc2c1 |  | 95.1% | 106% | 96.5% | 103% | 106% | 101% | 84% |  | 101% | 107% |  | 110% | 104% | 110% | 114% |  | 107% |  | 

— PubChem BioAssay (NCI)
